# PubChem BioAssay (NCATS)
# Inconclusive results are not listed. Values without a mark were called inactive. Active and inactive are the calls of the source. The call rests on the fitted dose curve; in most records, active means well fitted activation curve with a large enough effect; inconclusive means small, poorly fitted or top-dose-only effect; inactive means no such curve, though single readings can be large or run the other way.
# Target: D(1A) dopamine receptor (Homo sapiens) (UniProt P21728)
# Assay: HTS Assay for Allosteric Agonists of the Human D1 Dopamine Receptor: Primary Screen for Potentiators (AID 488982); on activity, positive = potentiation: 0% is about no effect
# Conditions: HEK293 T-REx D1 inducible cells, calcium flux, kinetic fluorescence; series mostly up to 8.37 µM; activity, positive = potentiation: at the top concentration
# Text: Dopamine receptors (DARs) are involved in the etiology and/or therapy of a number of neuropsychiatric and endocrine disorders. For instance, all receptor-based antiparkinsonian drugs work via stimulating the […] DAR subtype whereas all FDA-approved antipsychotic agents are antagonists of this receptor. […] There are three different types of allosteric modulators that we are seeking, two of which will stimulate or augment receptor signaling, allosteric agonists and potentiators, while the third, allosteric antagonists, will attenuate receptor signaling. The present primary screening assay measures compound agonism by tracking calcium flux in a […], inducible Hek293 Trex D1 cell line.
# Freshly passaged cells are plated in 1536 well black, clear bottom plates at a density of 4000 cells/well in 3 ul of complete media containing 1x tetracycline inducer. After an overnight incubation at 30 C in 5% CO2, cells are loaded with 2 ul of the no wash Calcium Assay Kit (ABD Bioquest) and incubated at room temperature for 30 to 90 minutes. A 10 cycle (1 second/cycle) baseline measurement is taken and then the FDSS online 1536 pintool delivers 23 nl of compound library (as well as dopamine controls) to the plate. The plate is measured for kinetically at 1 cycle/sec for 180 seconds and is considered to be the agonist portion of the assay (eg, compounds which activate a positive calcium response during this portion are flagged as potential agonists). Following the 180 second read, 1 ul of an EC20 of dopamine is delivered by an onboard pipette head. Measurements are taken kinetically for an additional 180 seconds.
# Potency means the concentration at half of the fitted maximal effect.
# Chain of D(1A) dopamine receptor (Homo sapiens) (P21728 whole entry, looked up): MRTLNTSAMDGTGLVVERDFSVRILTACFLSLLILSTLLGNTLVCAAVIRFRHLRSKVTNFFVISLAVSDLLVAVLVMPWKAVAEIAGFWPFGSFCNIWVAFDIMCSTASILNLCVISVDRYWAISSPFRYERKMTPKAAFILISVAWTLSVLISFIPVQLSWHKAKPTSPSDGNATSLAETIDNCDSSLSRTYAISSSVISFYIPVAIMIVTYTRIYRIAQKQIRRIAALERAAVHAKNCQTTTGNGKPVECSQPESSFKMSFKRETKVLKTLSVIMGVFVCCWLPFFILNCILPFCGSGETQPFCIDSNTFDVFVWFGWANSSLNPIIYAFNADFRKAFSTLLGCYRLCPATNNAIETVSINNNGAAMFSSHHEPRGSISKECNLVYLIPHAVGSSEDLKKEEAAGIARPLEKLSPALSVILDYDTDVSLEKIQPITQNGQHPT
Structure (SMILES),"activity, positive = potentiation [%]",Potency
CCCCC/C=C\CC(O)/C=C/c1cccc(CC(O)CCCCO)n1 (stereo not given),15.8,
CCCCN1CCC(n2c(=O)[nH]c3ccccc32)CC1,-26.6,
CC12C(=O)OC(=O)C1(C)C1CCC2O1 (stereo not given),28.4,
Ic1ccc(N2CCN(Cc3c[nH]c4ncccc34)CC2)cc1,-93.8,
NCCNC(=O)c1ncsc1-c1cccc(F)c1,-21.1,
CC(N)C(=O)OC(C)(C)Cc1ccc(Cl)cc1 (stereo not given),20.6,
O=C(Nc1ccccc1)c1cc([N+](=O)[O-])ccc1Cl,-0.491,
CN=c1nc(-c2ccccc2)n(-c2ccccc2)s1,-20.8,
N=C(N)SCCc1ccc(CCSC(=N)N)cc1,10.8,
CN(C)CCC(c1ccc(Cl)cc1)c1ccccn1 (stereo not given),-15.6,
NC[C@H]1O[C@@H](n2cnc3c(N)ncnc32)[C@H](O)[C@@H]1O,-6.25,
COc1ccccc1CNCCCCCCNCCCCCCCCNCCCCCCNCc1ccccc1OC,-34.9,
S=C(S)OC1CC2CC1C1CCCC21 (stereo not given),19,
N#C/C(=C\c1ccc(O)c(O)c1)C(=O)NCCCc1ccccc1,28.8,
N#C/C(=C\c1ccc(O)c(O)c1)C(=O)c1ccc(O)c(O)c1,4.4,
O=C(O)c1cc([N+](=O)[O-])ccc1NCCCc1ccccc1,1.41,
O=[N+]([O-])c1ccc2c(c1)S(=O)(=O)C=C2,-24,
Cc1nc2sccn2c(=O)c1CCN1CCC(=C(c2ccccc2)c2ccc(F)cc2)CC1,-52.1,
N#C/C(=C\c1ccc(O)c(O)c1)C(=O)NCc1ccccc1,32.9,
C[N+](C)(CCCCCC[N+](C)(C)CCCN1C(=O)c2cccc3cccc(c23)C1=O)CCCN1C(=O)c2cccc3cccc(c23)C1=O,-46.4,

Structure (SMILES),"activity, positive = potentiation [%]",Potency
NO,-6.36,
O=C(O)[C@@H]1C[C@H](C(=O)O)N1,9.74,
Cc1ccc(O)c(N=Nc2ccccc2)n1,12.7,
Oc1cc(O)cc(/C=C/c2ccc(O)c(O)c2)c1,,580 nM (active)
C=CC(=O)c1ccc(CCCCCC)cc1,-23,
CC(C)NCC(O)COc1cccc2ccccc12 (stereo not given),6.68,
Cc1ccccc1CNc1ncnc2c1ncn2C1OC(CO)C(O)C1O (stereo not given),0.91,
Cn1c(=O)c2[nH]c(-c3ccccc3)nc2n(C)c1=O,4.9,
CN1CCc2ccccc2Cc2[nH]c3ccccc3c2CC1,-101,
CCOC(=O)C1=C(C)NC(C)=C(C(=O)OCC)C1c1c(F)c(F)c(F)c(F)c1F,-5.37,
O=C1/C(=C/c2ccsc2)CC/C1=C\c1cccs1,11,
O=C1NC(=O)/C(=C/c2ccc(-c3ccc(F)cc3O)o2)S1,-49.2,
O=C(/C=C/c1ccc(O)cc1)c1ccc(O)cc1O,-3.76,
Clc1ccc(N2CCN(Cc3cc4ccccn4n3)CC2)cc1,-16.5,
O=S(=O)(c1cccc2c(I)cccc12)N1CCCNCC1,-69.5,
NC[C@@H]1O[C@H](C23CC4CC(CC(C4)C2)C3)Cc2c1ccc(O)c2O,-59.4,
O=[N+]([O-])c1ccc(CSc2ncnc3c2ncn3[C@@H]2O[C@H](CO)[C@@H](O)[C@H]2O)cc1,15.2,
COc1cc2nc(N3CCN(C(=O)OCc4ccccc4)C(C(=O)NC(C)(C)C)C3)nc(N)c2cc1OC (stereo not given),-21.9,
O=c1[nH]c2cc(C(F)(F)F)ccc2n1-c1cc(C(F)(F)F)ccc1O,-10.7,
O=C(O)c1cc(=O)c2ccccc2[nH]1,4.71,
